Out of some 300,000 compounds screened, about 4,000 (1.3%) were called active. The sample holds actives, similar compounds and a random draw of the others, so the mix is not that of the screen. A number with no mark means an inactive call.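 Rule for the calls: active = mean replicate score, as percent of positive control median, at least 50; inconclusive = mean below 50 but one replicate at or above 50; inactive = mean and every replicate below 50.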
Experiment: S. pyogenes SKKanGAS growth inhibitors in kanamycin, primary screen, streptokinase expression inhibitor project, SKKanGAS strain, BacTiter-Glo luminescence (AID 1662);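 note: strain carries kanamycin resistance gene driven by streptokinase promoter and grows in 40 µg/ml kanamycin; loss of luminescence reflects streptokinase promoter inhibition or plain growth inhibition; 0% = median of DMSO wells and 100% = positive control at its reference dose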
Details: 6 h, at 7.5 µM, stronger effect = higher value

Row | Compound | inhibition
1 | O=C(Nc1ccc(-c2csc(Nc3cccc(C(F)(F)F)c3)n2)cc1)c1cccc(C(F)(F)F)c1 | 98.6% (active)
2 | O=C(CN1C(=O)NC2(CCCC2)C1=O)NCC1CCCO1 (centres undefined) | -1.73%
3 | Cc1cccc(C(=O)Nc2ccccc2-c2nnn(CC(=O)Nc3ccc4c(c3)OCCO4)n2)c1 | 59.1% (active)
4 | NC(=O)c1nsc(C(=O)N(CC(=O)NCc2ccc(F)cc2)Cc2ccco2)c1N | 0.443%
5 | Cc1ccc(CNC(=O)CCN2C(=O)[C@@H]3Cc4ccccc4CN3C2=O)cc1 | 4.22%
6 | O=C(NNC(=S)NCc1ccco1)C(c1ccccc1)c1ccccc1 | 12.9%
7 | CCOC(=O)C1(Cc2cccc(OC)c2)CCCN(C(=O)CCSC)C1 (centres undefined) | 1.89%
8 | C/C(CC(C)C)=N\Oc1nc(C)cc(C)n1 | -4.06%
9 | Cn1c(SCC(=O)Nc2ccc(Cl)cc2)nc(O)cc1=O | 112% (active)
10 | CC(C)Cn1c(N)c(C(=O)NCc2cccs2)c2nc3ccccc3nc21 | 88.2% (active)
11 | C/C(=N\Nc1cccc(C(=O)O)c1)c1ccc2c(c1)Nc1ccccc1S2 | 0.801%
12 | Cc1cc(C)c(S(=O)(=O)Nc2c(C)n(C)n(-c3ccccc3)c2=O)cc1[N+](=O)[O-] | 4.05%
13 | CCOC(=O)CC(NC(=O)C1c2ccccc2Oc2ccccc21)c1ccc(C)cc1 (centres undefined) | 5.34%
14 | CC(C)Oc1ccc(S(=O)(=O)N2CCOCC2)cc1NC(=O)C1CSC2(C)CCC(=O)N12 (centres undefined) | 12%
15 | Nc1nc(SCC(=O)NNc2c(Cl)cc(Cl)cc2Cl)n[nH]1 | 7.52%
16 | O=C(Nc1cn(-c2ccccc2)nc1-c1ccccc1)c1ccccc1 | -2.24%
17 | COc1ccc(S(=O)(=O)N2CCCCC2)cc1NC(=O)C1CC(=O)N(c2ccc3c(c2)OCCO3)C1 (centres undefined) | 14.5%
18 | Oc1ccc(Br)cc1/C=N/Nc1ccccn1 | 106% (active)
19 | O=C(CNC(=O)c1ccc(Br)o1)Nc1ccccc1 | -5.14%
20 | Cc1ccc(-c2nn(-c3ccccc3)cc2/C=N/NC(=O)c2ccc3c(c2)OCO3)cc1 | 11.9%
21 | COCCN(CCOC)C(=S)Nc1ccccc1Cl | -4.57%
22 | O=c1[nH]c(CSc2ccccc2)nc2c1oc1ccccc12 | -3.16%
23 | O=C(O)c1ccccc1CSc1nc2ccccc2s1 | 38.1%
24 | CCn1c(NC(=O)c2nn(C)cc2Br)nc2ccccc21 | -1.42%

Row | Compound | inhibition
25 | CCCC(CCC(=O)OC)(C(=O)OCC)c1csc(N)n1 (centres undefined) | -8.11%
26 | CCOc1ccccc1/C=N/Nc1nc2ccccc2o1 | 2.09%
27 | COc1ccc(C2CC(c3cccs3)=NN2c2ccccc2)cc1 (centres undefined) | 11.6%
28 | CN(CCc1ccccn1)C(=O)c1ccc(OC2CCN(Cc3ccccn3)CC2)cc1 | 15.2%
29 | CC(OC(=O)c1ccc2noc(-c3ccccc3)c2c1)C(N)=O (centres undefined) | 6.64%
30 | CC1(C)C2CCC1(CS(=O)(=O)NCCc1c[nH]c3ccccc13)C(=O)C2 (centres undefined) | -7.05%
31 | N#Cc1c(-c2cccs2)nc(SCC(=O)c2ccc(Br)cc2)[nH]c1=O | 55.8% (active)
32 | C/C(=N\NC(=O)OC(C)(C)C)c1ccc[nH]1 | -6.42%
33 | Cc1ccc(OCC(=O)NCCCNC(=O)c2ccco2)cc1C | 2.37%
34 | CC(=O)NC(=S)NNC(=O)c1ccc(Br)cc1 | 79% (active)
35 | CN(C)CCCN(C(=O)c1ccc(S(=O)(=O)N2CCCCCC2)cc1)c1nc2cc3c(cc2s1)OCCO3 | -2.65%
36 | CCOC(=O)c1cnc(-n2nc(C)cc2C)nc1Nc1cccc(C(C)=O)c1 | 35%
37 | CCC(=O)c1ccc(OCC(=O)Nc2ccc3nc(C)sc3c2)cc1 | -10.4%
38 | CCOC(=O)C1CCN(C(=O)COC(=O)C2CCN(S(=O)(=O)c3ccc4c(c3)OCCO4)CC2)CC1 | 19.6%
39 | COCCN(C(=O)COC(=O)Cc1cccc(OC)c1)c1c(N)n(Cc2ccccc2)c(=O)[nH]c1=O | -1.12%
40 | COC(=O)CNS(=O)(=O)c1ccc(Cc2ccc(S(=O)(=O)NCC(=O)OC)cc2)cc1 | 0.851%
41 | O=C(c1cccc(F)c1)N1CCN(c2ccc([N+](=O)[O-])c3cccnc23)CC1 | -4.2%
42 | CCOc1ccc2nc(NC(=O)c3cc([N+](=O)[O-])ccc3N3CCOCC3)sc2c1 | 50.1% (active)
43 | CC(=O)Oc1ccc(-c2cccc(C(=O)N3CCCCC3)c2)cc1 | -5.29%
44 | CC(C)(C)c1ccc(C(=O)NCCn2c(N)c(C#N)c3nc4ccccc4nc32)cc1 | 8.82%
45 | COc1cc(/C=C2\CCCc3c2nc2ccccc2c3C(=O)O)cc(Cl)c1O | 15.8%
46 | O=C(CSc1ccc(-c2ccccn2)nn1)Nc1ccccc1 | -3.36%
47 | CC(C)c1ccc2c(c1)c(SC(C)(C)C)c(CC(C)(C)C(=O)O)n2Cc1ccc(Cl)cc1 | 109% (active)
48 | CC1CCN(c2ccc(-c3ccc(NC(=O)c4ccco4)cc3)nn2)CC1 | 70% (active)

Row | Compound | inhibition
49 | NC(=O)NC(=O)CSc1nc2cc([N+](=O)[O-])ccc2n1-c1cccc(C(F)(F)F)c1 | 97.7% (active)
50 | CCOC(=O)c1ccc(NC(=O)c2nc[nH]c2C(=O)NCc2ccccc2)cc1 | 18.8%
51 | CC(OC(=O)CNC(=O)c1ccc(Cl)c([N+](=O)[O-])c1)C(=O)NCc1ccco1 (centres undefined) | -7.18%
52 | CCC(C)C(=O)Nc1cc([N+](=O)[O-])ccc1Cl (centres undefined) | -5.67%
53 | COc1cc2c(cc1OC)C(c1cccc([N+](=O)[O-])c1)=NCC2 | -3.25%
54 | CN(C)CCn1c2c(c(SCC(=O)NCc3ccccc3)nc1=O)CCC2 | -2.81%
55 | O=C(CN1CCSCC1)N/N=C/c1ccc(F)cc1F | -4.84%
56 | CC1CN(S(=O)(=O)c2cccc(C(F)(F)F)c2)CN1C(=O)N1CCOCC1 (centres undefined) | 0.316%
57 | CC(=O)Nc1ccc(NC(=O)CSc2ncnc3c2cnn3Cc2ccccc2)cc1 | 3.94%
58 | CC(C)c1ccc(NC(=S)NNc2ccc(Cl)c(C(=O)O)c2)cc1 | 5.7%
59 | C=Cc1ccc(C(=O)N2CCCC(CCC(=O)N3CCN(c4ccccn4)CC3)C2)cc1 (centres undefined) | 4.83%
60 | CC(=O)NC(Cc1c[nH]c2ccccc12)C(=O)O (centres undefined) | 4.27%
61 | COc1cc2nc(CN(C)Cc3ccc(F)cc3)[nH]c(=O)c2cc1OC | 16.4%
62 | COc1ccccc1NC(=O)c1cc(N2C(=O)C3C4CCC(C4)C3C2=O)ccc1Cl (centres undefined) | -15.7%
63 | CC(C)C(=O)Nc1ccc2c3c(cccc13)CC2 | -4.74%
64 | COc1ccc(C(=O)Nc2ccc(C3(C#N)CCCC3)cc2)cc1OC | 0.181%
65 | CCOC(=O)c1cc2c(=O)n3ccccc3nc2n(CC(C)C)c1=NC(=O)c1c(-c2c(F)cccc2Cl)noc1C | 18.2%
66 | CC(C)(C)n1nnc(CCc2nnn(C(C)(C)C)n2)n1 | -4.02%
67 | C[C@H]1[C@H]2c3nc4ccccc4n3C[C@H]1ON2C1CCCCC1 | -3.38%
68 | CCOC(=O)c1c(-c2ccccc2)oc2ccc(OCC(N)=O)cc12 | -10.7%
69 | O=C(NC(=S)Nc1ccc(NC(=O)c2cccs2)cc1)c1ccc([N+](=O)[O-])cc1 | 6.3%
70 | CN(C(=O)CN1C(=O)NC(C)(CCc2ccccc2)C1=O)c1ccccc1 (centres undefined) | -1.34%
71 | COc1ccc(-c2nn(-c3ccccc3)cc2/C=N/Nc2ccccn2)cc1OC | 16.9%
72 | O=C(O)CCC(=O)Nc1ccc(OCC2CCCO2)cc1 (centres undefined) | 1.88%

Row | Compound | inhibition
73 | O=C(c1ccco1)N1CCN(C(=O)c2cc(-c3ccccc3F)no2)CC1 | 63.3% (active)
74 | COc1cccc2c(N/N=C/c3ccco3)cc(C)nc12 | -8.63%
75 | CCNc1nc(NC(C)C)nc(N2CC(=O)N(CC(=O)OCC)C2=N)n1 | 0.266%
76 | Clc1ccc(C2=CSC3=Nc4cccc5cccc(c45)N23)cc1 | 58.7% (active)
77 | O=C(Nc1ccc(C(=O)N2CCCCC2)cc1)c1cccc([N+](=O)[O-])c1 | 6.65%
78 | Cc1c(Cl)c([N+](=O)[O-])nn1CCCC(=O)Nc1cc(Cl)ccc1Cl | -2.88%
79 | Cc1nn2c(NCCN(C)C)c3c(nc2c1-c1ccccc1)CCC3 | 6.41%
80 | Cc1ccc(C(=O)NC(=S)Nc2ccccc2C)cc1 | -6.14%
81 | Clc1cccc(N=C2NN=C(c3ccc4c(c3)OCCO4)CS2)c1 | 21.6%
82 | CS(=O)(=O)c1ccc2nnn(OCC(=O)Nc3cccc(C#N)c3)c2c1 | -3.98%
83 | CN(C)CCCNC(=S)N1CCN(c2nc(-c3ccccc3)cs2)CC1 | -0.915%
84 | O=C(CN(c1cccc(Cl)c1)S(=O)(=O)c1ccccc1)NN=C1CCCC1 | 6.57%
85 | C/C(=N\NC(=O)c1ccc(C)cc1)C1C(=O)c2ccccc2C1=O | 52.3% (active)
86 | Cn1nc(-c2ccccc2)c(CSc2cccc(Cl)c2)c1Cl | 61.6% (active)
87 | CCC(=O)Nc1nc2ccccc2n1Cc1ccccc1C | 61.8% (active)
88 | COCC1CCCN(C(=O)c2ccc3oc(C(C)C)nc3c2)C1 (centres undefined) | -3.17%
89 | O=C(NCc1ccncc1)C1CCCN(S(=O)(=O)c2ccc(Br)cc2)C1 (centres undefined) | 3.53%
90 | COc1cc2ccccc2cc1C(=O)N(CCN(C)C)c1nc2c(F)cccc2s1 | 0.17%
91 | Cc1c(CC(=O)NCCCCCC(=O)O)c(=O)oc2cc3occ(-c4ccccc4)c3cc12 | 18.7%
92 | C=CCn1c(C23CC4CC(CC(C4)C2)C3)n[nH]c1=S | 1.54%
93 | COc1ccc(CCNC(=O)C(=O)Nc2ccc3nc4n(c(=O)c3c2)CCCCC4)cc1OC | 58.4% (active)
94 | Clc1ccc(Nc2nc(-c3cccs3)cs2)nc1 | 64.4% (active)
